HepG2 viability = kills HepG2 cells in TGF-b inhibitor counter-screen; HepG2 CAGA-GFP viability, ATP luminescence, 18 h; actives 0.76% (n = 410,000); Potency, µM (titrated, usually from 46.1 µM), hits mostly cytotoxic
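HepG2 CAGA-GFP cells (1000/well, DMEM with 1% FBS) received compound, then TGF-beta at 500 pg/mL final, and were incubated 18 hours at 37 degrees C. Viability was read by CellTiter-Glo luminescence. Media-only wells were set as complete cell-killing and DMSO as no toxicity.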
KB-3-1 tox = KB-3-1 parental cell cytotoxicity; KB-3-1 viability, CellTiter-Glo ATP luminescence, 72 h; actives 1.4% (n = 400,000); AID 1347075; Potency, µM (highest dose often 46.1 µM), actives largely listed as cytotoxic; further: nearly all actives have a fitted effect of over 60% in size
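Parental KB-3-1 adenocarcinoma cells in phenol-red-free DMEM with 10% FBS were pin-treated with compounds at several concentrations, incubated 72 h at 37 °C, and viability read by CellTiter-Glo luminescence; concentration-effect curves were fitted after normalization.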
KB-V1 MDR tox = kills drug-selected multidrug resistant KB-V1 cells; actives 3.4% (n = 400,000); Potency, µM (titrated, usually from 46.1 µM), actives largely listed as cytotoxic; KB-V1 MDR cells viability, CellTiter-Glo, 72 h; AID 1347076; further: nearly all actives have a fitted effect of over 60% in size
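In this primary screen, KB-V1 cells overexpressing P-gp are incubated with library compounds (lowest to highest concentration) for 72 h at 37 degrees C before a luminescent ATP viability read.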
TGFb SMAD3 inh = blocks TGF-b signaling; Potency, µM (highest dose often 46.1 µM), hits mostly inhibitors; HepG2 CAGA-GFP TGF-b/SMAD3 reporter, GFP fluorescence, 18 h; TGF-beta stimulated, 500 pg/mL final; actives 1.2% (n = 410,000); further: nearly all actives have a fitted effect of over 65% in size
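Inhibition was scored as loss of TGF-beta-induced (500 pg/mL final, 18 hours, 37 degrees C) GFP in HEPG2 cells carrying a CAGA-GFP reporter, in DMEM with 1% FBS. Well GFP was summed per cell; Activity was normalised to unstimulated and stimulated DMSO wells, then concentration-response fitting.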
ATXN2 expr inh = inhibitors of ATXN2 expression; HEK-293 ATXN2-luciferase reporter, luminescence, 24 h; Potency, µM (doses to about 57 µM), hits mostly inhibitors; actives 0.72% (n = 360,000); AID 1745845; further: nearly all actives have a fitted effect of over 55% in size
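ATXN2-luciferase reporter cells (luciferase flanked by upstream and downstream ATXN2 gene portions) were treated 24 h at 37 °C with compounds at up to 57 uM. SteadyGlo luminescence gave expression; GF-AFC fluorescence gave viability.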
ATXN viability = reduces viability in counter-screen for ATXN expression inhibitors; AID 651635; S2 cells (HEK-293 line with an ATXN2-luciferase reporter) viability, CellTiter-Fluor protease fluorescence, 24 h; actives 0.49% (n = 400,000); Potency, µM (series often up to 56.7 µM), most hits filed as cytotoxic; further: nearly all actives have a fitted effect of over 40% in size
Each line names hits and unclear results; the compound was inactive in the other large screens; ! = a repeat was not active. Most compounds without a hit are left out; they make up all but 5.9% or so of the library. The call rests on the fitted dose curve; in most records, active means well fitted curve in the direction sought with a large enough effect; inconclusive means small, poorly fitted or top-dose-only effect, or another doubt; inactive means no such curve, though single readings can be large; an effect the other way counts as inactive or inconclusive.

Cn1c(=O)c2[nH]c(SCCN)nc2n(C)c1=S	none
COc1ccc(-n2c(/C=C(\C)O)nc(=O)c3c(C)cc(C)nc32)cc1	KB-V1 MDR tox 7.3µM
CC(C)c1ccc(S(=O)(=O)c2cn(CC(=O)Nc3ccc(F)cc3)c3ccccc3c2=O)cc1	KB-V1 MDR tox inconclusive
COCCn1c(-c2ccccc2)c(C)n2c3c(=O)n(C)c(=O)n(C)c3nc12	KB-V1 MDR tox inconclusive
NC1=NC[C@H](CC2CCCCC2)N1CCc1cc(C(F)(F)F)cc(C(F)(F)F)c1	HepG2 viability 20µM, KB-3-1 tox inconclusive, KB-V1 MDR tox inconclusive, TGFb SMAD3 inh inconclusive, ATXN2 expr inh inconclusive, ATXN viability inconclusive
CC(=O)N(C(C)=O)c1ccc2nc(C)[nH]c(=O)c2c1	none
O=C(C1CCC(Cn2c(=O)c3sccc3n(Cc3ccc(F)cc3)c2=O)CC1)N1CCOCC1 (stereo not given)	TGFb SMAD3 inh inconclusive
Cc1cccc(Nc2nc(NCc3ccco3)nc(N)c2[N+](=O)[O-])c1	ATXN2 expr inh inconclusive
O=C(Nc1cccc(S(=O)(=O)N2CCCC2)c1)c1cccc(S(=O)(=O)N2CCOCC2)c1	ATXN viability inconclusive (no result: ATXN2 expr inh)
CCOC(=O)N1CCN(C(=O)CN2C(=O)/C(=C\c3cccc(OC)c3)SC2=S)CC1	none (no result: ATXN2 expr inh, ATXN viability)
O=c1c2oc3ccccc3c2n(Cc2cccc(F)c2)c(=O)n1Cc1ccc2c(c1)OCO2	none (no result: KB-3-1 tox, KB-V1 MDR tox, ATXN2 expr inh, ATXN viability)
Cc1ccc2ccc(C(Nc3ccccn3)c3ccccc3)c(O)c2n1 (stereo not given)	KB-V1 MDR tox inconclusive, TGFb SMAD3 inh inconclusive, ATXN2 expr inh inconclusive
CC(C)N(C(=O)N1CCC(c2nc(-c3ccncc3)no2)CC1)C(C)C	KB-3-1 tox inconclusive, KB-V1 MDR tox 10.3µM
CCN1/C(=C/c2cccc[n+]2C)Sc2ccc(OC)cc21	KB-3-1 tox inconclusive, TGFb SMAD3 inh 4µM (no result: ATXN2 expr inh)
Cc1cc(C(=O)Nc2nc3c(s2)CCCC3)no1	KB-V1 MDR tox 16.4µM
Cc1ccc(S(=O)(=O)Cc2ccc(C(=O)N3CCN(c4ccccn4)CC3)o2)cc1	KB-V1 MDR tox inconclusive
Cc1cc(C)n(C(C)CC(=O)Nc2ccc(C)c(N(C)C)c2)n1 (stereo not given)	none
COC(=O)c1ccc(NC(=O)CC2C(=O)N(c3ccc(C)cc3)C(=O)N2CC(C)C)cc1 (stereo not given)	KB-V1 MDR tox 23.1µM
CCC(C)(C)n1nnnc1C(C(C)C)N(Cc1ccco1)Cc1cc2cc3c(cc2[nH]c1=O)OCO3 (stereo not given)	KB-3-1 tox inconclusive, KB-V1 MDR tox 14.6µM, TGFb SMAD3 inh inconclusive, ATXN2 expr inh inconclusive, ATXN viability inconclusive
COc1ccc(CN2CCCC(CNC(=O)c3ccc(F)cc3)C2)c(F)c1 (stereo not given)	none
CC1(C(=O)NCc2ccccc2Br)CCN1Cc1ccc(-c2ccccc2)o1 (stereo not given)	KB-3-1 tox 5.2µM, KB-V1 MDR tox 21µM, TGFb SMAD3 inh inconclusive
COc1cc(Cl)c(NC(=O)CN(C)S(=O)(=O)c2ccc3c(c2)CCCC(=O)N3)c(OC)c1	KB-3-1 tox inconclusive, KB-V1 MDR tox inconclusive, ATXN viability inconclusive
COc1cc(/C=N/Nc2nc(C)nc3c2cnn3-c2ccccc2)ccc1O	KB-3-1 tox inconclusive, KB-V1 MDR tox 8.2µM
COc1ccc(OC)c(C(=O)N(Cc2cc3cccc(C)c3nc2N2CCC(O)CC2)C2CC2)c1	none (no result: HepG2 viability, KB-3-1 tox, KB-V1 MDR tox, TGFb SMAD3 inh, ATXN2 expr inh)
COc1ccc(-c2csc(NC(=O)c3ccc(S(=O)(=O)N4CCc5ccccc5C4)cc3)n2)cc1	KB-3-1 tox inconclusive
CCc1ccc(NC(=O)NCC2CCN(Cc3cccc(Cl)c3)CC2)cc1	KB-3-1 tox inconclusive, ATXN viability inconclusive (no result: ATXN2 expr inh)
O=C(CN1C(=O)COc2ccc(S(=O)(=O)Nc3ccccc3)cc21)NCc1ccccc1Cl	ATXN viability inconclusive
Cc1ccc(CN2CCC(CNC(=O)Nc3ccc(Cl)cc3)C2)cc1 (stereo not given)	TGFb SMAD3 inh 12.6µM, ATXN2 expr inh inconclusive (no result: ATXN viability)
O=C(Nc1ccc2c(c1)OCCO2)c1cccc(S(=O)(=O)N2CCOCC2)c1	KB-V1 MDR tox 20.6µM
CCC1=NN(C(=O)c2ccc(C)cc2)C(O)(c2ccc(Br)cc2)C1 (stereo not given)	KB-V1 MDR tox 21µM
C=CCn1c(NC(=O)c2ccccc2Cl)c(C#N)c2nc3ccccc3nc21	KB-3-1 tox inconclusive, KB-V1 MDR tox 8.2µM (no result: ATXN viability)
CC1(C(=O)NCc2cccc(C(F)(F)F)c2)CCN1Cc1ccc(-c2ccccc2)o1 (stereo not given)	KB-V1 MDR tox inconclusive, TGFb SMAD3 inh inconclusive, ATXN2 expr inh inconclusive
CC(=O)c1cccc(NC(=O)c2nc(-c3ccccc3)n(-c3cccc(Cl)c3)n2)c1	ATXN viability inconclusive
O=C1CCCC2=C1C(c1ccccc1Cl)N=C(Nc1nc3ccccc3o1)N2 (stereo not given)	none (no result: HepG2 viability, TGFb SMAD3 inh, ATXN2 expr inh, ATXN viability)
CC(O)(c1cccnc1)c1nc(-c2cc(F)cc(F)c2)cs1 (stereo not given)	none
CCOC(=O)C1CCN(c2ccc(-c3cccs3)nn2)CC1	HepG2 viability 7.1µM, KB-3-1 tox inconclusive, KB-V1 MDR tox inconclusive
Cc1cccc(OCC(=O)NNc2c3ccccc3nc3ccccc23)c1	KB-V1 MDR tox 13µM
CN(C)C(=O)CSc1ncccc1-c1nc2ccccc2[nH]1	none
C=CCN(c1ccccc1Cl)S(=O)(=O)c1cccc(C(=O)NCCc2ccc(OC)cc2)c1	KB-3-1 tox 23µM, KB-V1 MDR tox 2.3µM
CCCCCc1ccc(-c2cn(Cc3ccc(C(=O)c4ccccc4)cc3)nn2)cc1	KB-3-1 tox 7.3µM!, KB-V1 MDR tox 7.3µM!, TGFb SMAD3 inh inconclusive
Cn1cccc1Cc1nnc(SCC(=O)Nc2ccc(F)cc2)n1-c1ccc(F)cc1	TGFb SMAD3 inh inconclusive

Screening data as filed in PubChem.
